Assay outcomes as filed in PubChem BioAssay.
Mdm2 MdmX PPI: disrupts the human Mdm2-MdmX interaction | O15151+Q00987 | SaOS-2 split-luciferase Mdm2/MdmX complementation, luminescence | inhibition, % at 8 µM | 3% of 330,000 active;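 active means inhibition of at least 50% at 8 µM in the primary screen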
Gli-Sufu antag: antagonists of Gli-Sufu signaling | AID 588413 | Sufu-KO-LIGHT fibroblasts, Gli luciferase reporter luminescence | inhibition, % at 5 µM | 0.74% of 340,000 active;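 active means inhibition above about 55%, limit read from the data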
NR3A LBD binder: NR3A (human) ligand-binding domain modulation | 2.5% of 340,000 active | AID 1259313 | Tm shift relative to glycine control, % at 25 µM | NR3A LBD differential scanning fluorimetry, Tm shift; 0% = protein alone, 100% = glycine-bound protein;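 active means melting temperature shift of at least 10% of the positive control shift, at one fixed dose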
CSC inhib: cancer stem cell inhibition; 1.1% of 300,000 active; cancer stem cell-like cells viability, luminescence; inhibition, % at 7.5 µM; AID 2717; in the data active means inhibition above about 75%; tested in HMLE shEcad cells
Beta apoptosis: beta cell apoptosis inhibition. INS-1E cytokine-induced death, ATP luminescence, 48 h; percent of positive-control rescue, neutral wells zero. protection from apoptosis, % (no concentration beside the values). 0.8% of 300,000 active;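 active means Every replicate reaches about 75%, or at least half do and their mean reaches it too, limit read from the data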;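 further: higher means more ATP so stronger rescue from cytokine killing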
MPTP block: inhibitors of mitochondrial permeability transition pore | 1.4% of 360,000 active | isolated mouse mitochondria, Ca2+ swelling absorbance, 30 min | inhibition, % at 10 µM;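 active means inhibition of 50% or more, scaled per plate between neutral and stimulator controls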
Large screens that a line does not name were inactive. Rows were chosen to be rich in hits. Some 6.6% of all compounds tested hit in one or more screens of this group.

CCOC(=O)c1c(NC2OC(=O)c3c2ccc(OC)c3OC)sc(C(=O)OC(C)(C)C)c1C (stereo unspecified)	NR3A LBD binder 18
O=C(CCC(=O)OCc1ccc(C(=O)Oc2ccccc2)cc1)Nc1cccc2ccccc12	none
C[C@@H](NC(=O)[C@@H]1CCCN1C(=O)OC(C)(C)C)c1ccccc1	none (no result: Mdm2 MdmX PPI, Gli-Sufu antag, NR3A LBD binder, CSC inhib, Beta apoptosis)
Nc1nc(-c2ccccc2)cn1N	NR3A LBD binder 11
CCN1c2ccccc2NC2C1C(C(C)=O)C(=O)N2c1ccc(Cl)cc1 (stereo unspecified)	none (no result: Beta apoptosis)
O=C(COC(=O)c1ccc(O)cc1O)Nc1cc(-c2ccccc2)nn1-c1ccccc1	NR3A LBD binder 24.7
O=C(N/N=C/c1ccc(COc2ccc(Br)cc2)o1)c1ccc2c(c1)OCO2	none (no result: CSC inhib, Beta apoptosis)
CCOc1ccccc1C(=O)N[C@H](C(=O)OCc1cc(=O)oc2cc(C)ccc12)C(C)C	NR3A LBD binder 14.8 (no result: CSC inhib)
O=C(OCC(=O)c1c[nH]c2ccccc12)c1cc2ccccc2cc1O	NR3A LBD binder 32
Cc1cc([N+](=O)[O-])ccc1Nc1nc2ccccc2n2cnnc12	NR3A LBD binder 37
O=C(CCc1ccccc1)NNC(=O)Nc1ccc(Br)cc1	NR3A LBD binder 11.9
COc1ccc(/C=C2\SC(=S)N(NC(=O)c3ccncc3)C2=O)cc1OC	none (no result: Gli-Sufu antag, NR3A LBD binder, MPTP block)
CC1CCCCC1NC(=O)CN1C(=O)NC(C)(c2cccc(Br)c2)C1=O (stereo unspecified)	none (no result: CSC inhib, Beta apoptosis)
CC1CC(C)CN(C(=O)c2cc3cc(Br)cc(Br)c3o2)C1 (stereo unspecified)	CSC inhib 89
O=[N+]([O-])c1ccccc1NCc1c(O)ccc2ccccc12	NR3A LBD binder 13
N#CCNC(=O)C1CC(=O)N(CCc2ccc(F)cc2)C1 (stereo unspecified)	none (no result: Beta apoptosis)
Nc1ccc(C(=O)N/N=C/c2c[nH]c3ccccc23)cc1	NR3A LBD binder 21.5
NC(=O)c1ccccc1NC(=O)CCn1c(=S)oc2ccccc21	none (no result: CSC inhib, Beta apoptosis)
CC(C)N(Cc1ccccc1)S(=O)(=O)c1ccc(-n2cccn2)cc1	none (no result: Mdm2 MdmX PPI, Gli-Sufu antag, NR3A LBD binder, CSC inhib, Beta apoptosis)
CCN1CCN(c2c(Cl)cccc2NC(=O)c2ccc([N+](=O)[O-])cc2)CC1	none
O=C(Cn1cnc2c(NCc3ccccc3)ncnc21)NCCCc1ccccc1	NR3A LBD binder 17 (no result: CSC inhib, Beta apoptosis)
Cc1ccc(NS(=O)(=O)c2ccc(NS(=O)(=O)c3cccs3)cc2)cc1	none
COc1ccc(OC)c(C(=O)CSc2nccc(-c3ccc(Br)cc3)n2)c1	CSC inhib 79
CS(=O)(=O)c1cccc(C(=O)Nc2cccc(-c3nc4ccccc4[nH]3)c2)c1	none
Cc1cccc2nc(C(=O)Nc3cccc(C(=O)NC4CC4)c3)cn12	none
COc1ccc(CCNC(=O)C(=O)NCCC2CCCCN2S(=O)(=O)c2ccccc2)cc1 (stereo unspecified)	NR3A LBD binder 11.2 (no result: Gli-Sufu antag)
CCN(Cc1ccccc1)C(c1cccs1)c1nnnn1C1CCCCC1 (stereo unspecified)	Beta apoptosis 101
COc1cccc([C@@H]2Oc3ccc(OC)cc3C(=O)[C@H]2OC(=O)N[C@H](C)C2CCCCC2)c1	none (no result: Gli-Sufu antag, NR3A LBD binder, MPTP block)
Cn1c(N)c(C(=O)COC(=O)c2cccc(S(=O)(=O)N3CCCCC3)c2)c(=O)n(C)c1=O	none
Cc1cc(Nc2cccc(Cl)c2)nc(-c2ccccc2O)n1	NR3A LBD binder 36.6 (no result: Gli-Sufu antag)
CN(c1ccc(F)cc1)S(=O)(=O)c1ccc(Cl)c(C(=O)NCC(c2ccco2)N2CCCCC2)c1 (stereo unspecified)	none (no result: CSC inhib, Beta apoptosis)
COc1ccc(C(=O)Nc2ccc(OCC(F)(F)C(F)F)c(C(F)(F)F)c2)cc1OC	NR3A LBD binder 18, CSC inhib 92
CC(=O)c1c(C)n(-c2ccccc2)c2ccc(OCC(N)=O)cc12	none
Cc1ccc(S(=O)(=O)N2CCCN(C)c3nc4ccccc4nc32)cc1	none (no result: CSC inhib)
CCOC(=O)c1sc(NC(=O)c2cc(-c3cccc(O)c3)on2)c(C(=O)OCC)c1C	none (no result: Beta apoptosis)
CCOC(=O)c1cnc(-n2nc(C)cc2C)nc1NC(C)c1ccccc1 (stereo unspecified)	Beta apoptosis 88.3 (no result: CSC inhib)
Nc1nc(COc2ccccc2C=O)nc(Nc2ccccc2)n1	none
N#CCC(=O)Nc1ccc(C(=O)OCC(=O)Nc2ccccc2Sc2ccccc2)cc1	NR3A LBD binder 16.4
N#CCc1ccc(NC(=O)Nc2cccc3ccccc23)cc1	NR3A LBD binder 21.4
COc1ccccc1-n1c(CNC(=O)c2ccc(S(=O)(=O)N3CCCCC3)cc2)n[nH]c1=S	none (no result: Beta apoptosis)
Cc1c(C)n(Cc2ccccc2)c2ccc(C(=O)OCCN(C)C)cc12	CSC inhib 85
O=C(O)c1ccc(CSc2nc(-c3ccc(Cl)cc3)cc(C(F)(F)F)n2)cc1	NR3A LBD binder 38.2, CSC inhib inconclusive
O=C(N/N=C/c1ccc(O)c(Br)c1)c1cc2c(ccc3ccccc32)o1	NR3A LBD binder 35
O=S(=O)(/N=C(/Nc1ccc(Cl)c(S(=O)(=O)Nc2ccccc2Cl)c1)c1ccc(F)cc1)c1ccccc1	NR3A LBD binder 14
O=S(=O)(/C(=C/c1ccc(C(F)(F)F)cc1)c1nc2ccccc2[nH]1)c1ccccc1	CSC inhib 101, Beta apoptosis 100 (no result: Mdm2 MdmX PPI)
CCn1c(=Nc2ccc(N3CCOCC3)cc2)ccc2ccccc21	NR3A LBD binder 14
COc1ccc(C(=O)c2c(C)c3ccccc3n2CC(O)CNC(C)C)cc1 (stereo unspecified)	Beta apoptosis 102
COc1ccc(S(=O)(=O)N2CCCC2CNC(=O)C(=O)Nc2ccc(F)cc2)cc1 (stereo unspecified)	NR3A LBD binder 11.5 (no result: Beta apoptosis)
COc1ccc(NC(=O)c2cn(-c3ccccc3)nc2-c2ccncc2)cc1	none
Cc1nc2nc(C)c(CCC(=O)N3CCN(c4ccccn4)CC3)c(C)n2n1	none
COCC(=O)N(C)C[C@H]1Oc2ncc(Br)cc2C(=O)N([C@@H](C)CO)C[C@H]1C	none (no result: Mdm2 MdmX PPI, Gli-Sufu antag, NR3A LBD binder, CSC inhib, Beta apoptosis)
CCOc1cccc(C(=O)NC(=S)Nc2cccc(NC(=O)c3ccccc3Cl)c2)c1	NR3A LBD binder 16
CCN(CC)C1=N/C(=C\c2ccc(OC)cc2)C(=O)N1c1ccccc1	NR3A LBD binder 12
Cc1ccc(NC(=O)/C=C/c2ccc([N+](=O)[O-])s2)cc1	none
NC(=O)CSc1nnc(-c2ccc(S(=O)(=O)N3CCCC3)cc2)n1CC1CCCO1 (stereo unspecified)	none
Cc1cc(S(=O)(=O)NCc2ccccc2)ccc1OCC(=O)NCC1CCCO1 (stereo unspecified)	none
c1ccc(Sc2ncnc3c2oc2ccccc23)cc1	NR3A LBD binder 34
CC(C)C[C@H]1CN=C(Nc2ccccc2)N1CCC(C)c1ccccc1 (stereo partly specified)	Beta apoptosis 103.0
CC(C)(C)c1ccc(NNC(=O)C2CCC2)cc1	Beta apoptosis 109
Cc1ccc(NC(=O)CNc2cccc(S(=O)(=O)N3CCCC3)c2)cc1F	none
CCc1cccc2c(C(=O)COC(=O)c3ccc(O)cc3)c[nH]c12	NR3A LBD binder 15
CCCCC1(c2ccc(F)cc2)NC(=O)N(CC(=O)Nc2ccc(N3CCOCC3)cc2)C1=O (stereo unspecified)	NR3A LBD binder 11.6
COC(=O)[C@]1(Cc2ccccc2)N[C@H](CN(C)S(=O)(=O)c2ccc(C(C)(C)C)cc2)[C@@H]2C(=O)N(C)C(=O)[C@@H]21	NR3A LBD binder 15 (no result: CSC inhib)
